Measured values taken from PubChem BioAssay (NCATS).
Inconclusive results are not listed. A call without a number means that no potency is given here. Calls of active or inactive are those of the source. Unless noted, the call rests on the fitted dose curve; in most records, active means well fitted curve in the direction sought with a large enough effect; inconclusive means small, poorly fitted or top-dose-only effect, or another doubt; inactive means no such curve, though single readings can be large; an effect the other way counts as inactive or inconclusive.

What was measured:
[1] = target: Voltage-gated inwardly rectifying potassium channel KCNH2 (Homo sapiens) (UniProt Q12809); test: qHTS Assay for Small Molecule Inhibitors of the Human hERG Channel Activity (AID 588834);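 further: lower thallium flux fluorescence means stronger hERG block; nearly all actives have a fitted effect of over 50% in size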; further: potency means the concentration at half of the fitted maximal effect
Method in brief: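 Cells were infected with hERG-BacMam virus for 4 hrs at room temperature, grown overnight, then seeded at 2000/well. After dye loading and roughly 10 min compound treatment, thallium influx was triggered and fluorescence recorded.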

[2] = target: Luciferin 4-monooxygenase (Photinus pyralis) (UniProt P08659); test: Biochemical firefly luciferase enzyme assay for NPC (AID 624030); further: nearly all actives have a fitted effect of over 70% in size; further: potency means the concentration at half of the fitted maximal effect
Method in brief: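 Direct inhibition of firefly luciferase enzyme (10 nM final, 50 mM Tris Acetate) assessed by luminescence within 5 minutes. Percent activity scaled between DMSO and PTC124 positive control, with concentration-effect curves classified by fit quality and response.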

[3] = S16 Schwann cell viability assay (CellTiter-Glo assay) (AID 624031); further: nearly all actives have a fitted effect of over 70% in size; further: potency means the concentration at half of the fitted maximal effect
Method in brief: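 Luminescent ATP read-out (CellTiter-Glo) after 24 h compound exposure of native S16 rat Schwann cells at 37 °C. Signals were normalized between cell-free wells and DMSO-treated cells, set as 0% activity.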

[4] = S16 Schwann cell PMP22 intronic element firefly luciferase assay (AID 624032); further: nearly all actives have a fitted effect of over 30% in size; further: potency means the concentration at half of the fitted maximal effect
Method in brief: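 Luciferase reporter of PMP22 intronic-element expression in stably transfected S16 rat Schwann cells, read by ONE-Glo luminescence after 24 h compound exposure at 37 C. Activity scaled between DMSO (0%) and positive-control PTC124; concentration-effect curves quality-classified.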

[5] = S16 Schwann cell PMP22 intronic element beta-lactamase assay (AID 624044; calls by dose curve; further: nearly all actives have a fitted effect of over 15% in size; further: potency means the concentration at half of the fitted maximal effect)
Method in brief: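 Beta-lactamase reporter under a PMP22 intronic regulatory element in stable S16 rat Schwann cells; 24 h compound exposure. 460 nm blue signal normalized between DMSO (0%) and potassium clavulanate, with 535 nm FRET tracking viability; curves classed by r2 and response.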

[6] = target: Glutaminase kidney isoform, mitochondrial (Homo sapiens) (UniProt O94925); test: qHTS for Inhibitors of Glutaminase (GLS): LOPAC Validation (AID 624146); further: nearly all actives have a fitted effect of over 60% in size; further: potency means the concentration at half of the fitted maximal effect
Method in brief: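 hKGA in 45 mM KH2PO4 pH 8.2, 0.02% Tween-20 with pin-transferred compounds; 1 mM L-glutamine (stock) plus glutamate oxidase/HRP/Amplex Red coupling added. Fluorescence read initially and after 30 min at RT.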

[7] = qHTS of Trypanosoma Brucei Inhibitors: LOPAC Validation (AID 624147)
Method in brief: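 Enzyme and substrate buffer are dispensed first and compound is pin-transferred. ADP at 130 uM final then starts the reaction, which runs 45 min at room temperature. Detection reagent is added for 10 min before luminescence is imaged.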

[8] = target: Glucagon-like peptide 1 receptor (Homo sapiens) (UniProt P43220); test: qHTS of GLP-1 Receptor Agonists: LOPAC Validation (AID 624148);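 further: luminescence from a luciferase reporter switched on by cAMP; higher luminescence signal means agonism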
Method in brief: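 Agonism scored as increased luciferase luminescence driven by cAMP in HEK293 clones carrying GLP-1R. Cells settled 12 hours, received compound for 4-6 hr at 37 deg C, 5% CO2, and were read after 12 min detection reagent at RT.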

[9] = qHTS of Nrf2 Activators: LOPAC Validation (AID 624149)
Method in brief: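 AREc32_Fluc cells, 1000/well, OPTI-MEM + 5% FBS, o/n 37 deg C 5% CO2; compound pin-transfer, 24 hr 37 deg C; Steady-Glo 30 min RT, luminescence read.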

[10] = HTS Assay for Allosteric Antagonists of the Human D2 Dopamine Receptor: Hit Validation in HTRF (AID 624455)
Method in brief: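 HTRF read-out; cells stably expressing D1 receptor; hits scored for inhibition of D1-mediated response. Primary screen: calcium flux, force-coupled inducible Hek293 Trex D2 line, antagonism vs EC80 dopamine.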

Voltage-gated inwardly rectifying potassium channel KCNH2 (Homo sapiens), sequence (Q12809 whole entry, looked up): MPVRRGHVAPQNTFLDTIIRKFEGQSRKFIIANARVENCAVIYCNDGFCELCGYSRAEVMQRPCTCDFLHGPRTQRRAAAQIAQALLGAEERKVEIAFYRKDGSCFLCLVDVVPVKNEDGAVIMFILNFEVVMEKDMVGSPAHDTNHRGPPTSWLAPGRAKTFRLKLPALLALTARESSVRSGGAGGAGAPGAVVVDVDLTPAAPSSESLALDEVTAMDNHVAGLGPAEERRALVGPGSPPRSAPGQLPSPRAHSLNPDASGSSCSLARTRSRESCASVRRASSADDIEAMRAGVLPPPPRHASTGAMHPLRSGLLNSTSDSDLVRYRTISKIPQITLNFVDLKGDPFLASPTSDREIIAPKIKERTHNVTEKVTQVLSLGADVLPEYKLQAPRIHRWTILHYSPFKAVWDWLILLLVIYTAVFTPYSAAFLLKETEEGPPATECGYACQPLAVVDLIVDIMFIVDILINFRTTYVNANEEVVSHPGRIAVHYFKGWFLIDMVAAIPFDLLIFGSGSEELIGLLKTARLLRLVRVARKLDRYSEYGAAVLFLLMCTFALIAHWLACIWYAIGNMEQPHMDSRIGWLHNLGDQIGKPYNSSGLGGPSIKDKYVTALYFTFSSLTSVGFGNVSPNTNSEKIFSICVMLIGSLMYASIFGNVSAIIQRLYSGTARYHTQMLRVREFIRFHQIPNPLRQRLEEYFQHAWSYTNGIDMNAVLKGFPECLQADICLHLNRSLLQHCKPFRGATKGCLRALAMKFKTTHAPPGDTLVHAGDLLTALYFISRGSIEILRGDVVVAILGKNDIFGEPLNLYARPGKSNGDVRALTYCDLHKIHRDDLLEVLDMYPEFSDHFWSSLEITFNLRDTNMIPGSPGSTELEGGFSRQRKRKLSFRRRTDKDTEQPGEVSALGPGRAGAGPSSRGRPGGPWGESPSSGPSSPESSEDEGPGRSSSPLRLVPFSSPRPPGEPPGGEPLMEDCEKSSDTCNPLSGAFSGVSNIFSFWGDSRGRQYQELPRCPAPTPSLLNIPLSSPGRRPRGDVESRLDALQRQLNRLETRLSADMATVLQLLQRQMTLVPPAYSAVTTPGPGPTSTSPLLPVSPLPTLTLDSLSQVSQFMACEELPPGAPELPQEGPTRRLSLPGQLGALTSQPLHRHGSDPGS
Luciferin 4-monooxygenase (Photinus pyralis), sequence (P08659 whole entry, looked up): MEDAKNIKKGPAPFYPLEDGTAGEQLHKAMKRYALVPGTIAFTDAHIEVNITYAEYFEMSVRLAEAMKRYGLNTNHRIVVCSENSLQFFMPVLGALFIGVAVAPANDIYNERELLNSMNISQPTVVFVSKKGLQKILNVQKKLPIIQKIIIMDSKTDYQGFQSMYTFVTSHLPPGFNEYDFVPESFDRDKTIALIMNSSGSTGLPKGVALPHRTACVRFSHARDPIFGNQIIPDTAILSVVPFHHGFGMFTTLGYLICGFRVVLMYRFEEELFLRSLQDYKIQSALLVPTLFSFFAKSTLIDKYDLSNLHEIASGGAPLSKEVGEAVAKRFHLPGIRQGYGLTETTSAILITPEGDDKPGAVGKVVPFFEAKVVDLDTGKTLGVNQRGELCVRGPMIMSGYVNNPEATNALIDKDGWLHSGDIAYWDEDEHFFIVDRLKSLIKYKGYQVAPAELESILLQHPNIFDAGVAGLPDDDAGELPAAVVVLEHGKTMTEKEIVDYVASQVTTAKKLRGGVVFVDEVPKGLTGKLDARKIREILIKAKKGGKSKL
Glutaminase kidney isoform, mitochondrial (Homo sapiens), sequence (O94925 whole entry, looked up, canonical isoform): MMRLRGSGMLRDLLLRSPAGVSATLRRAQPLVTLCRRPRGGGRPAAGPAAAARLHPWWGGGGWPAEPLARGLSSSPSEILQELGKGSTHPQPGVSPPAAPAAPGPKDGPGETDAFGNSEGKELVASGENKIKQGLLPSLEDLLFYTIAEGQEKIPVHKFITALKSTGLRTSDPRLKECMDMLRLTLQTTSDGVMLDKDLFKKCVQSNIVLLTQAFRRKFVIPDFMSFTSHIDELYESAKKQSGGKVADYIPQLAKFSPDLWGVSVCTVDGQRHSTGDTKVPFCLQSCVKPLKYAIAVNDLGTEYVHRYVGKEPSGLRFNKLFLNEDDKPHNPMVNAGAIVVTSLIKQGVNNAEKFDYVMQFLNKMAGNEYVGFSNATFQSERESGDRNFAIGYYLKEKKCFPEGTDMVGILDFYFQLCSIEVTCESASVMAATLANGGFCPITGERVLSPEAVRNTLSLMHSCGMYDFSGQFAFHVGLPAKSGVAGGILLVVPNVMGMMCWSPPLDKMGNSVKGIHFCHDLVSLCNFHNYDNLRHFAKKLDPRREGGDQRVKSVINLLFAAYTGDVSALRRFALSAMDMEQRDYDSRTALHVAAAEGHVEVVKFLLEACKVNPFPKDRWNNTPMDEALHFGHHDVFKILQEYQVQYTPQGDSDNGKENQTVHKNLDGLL
Glucagon-like peptide 1 receptor (Homo sapiens), sequence (P43220 whole entry, looked up): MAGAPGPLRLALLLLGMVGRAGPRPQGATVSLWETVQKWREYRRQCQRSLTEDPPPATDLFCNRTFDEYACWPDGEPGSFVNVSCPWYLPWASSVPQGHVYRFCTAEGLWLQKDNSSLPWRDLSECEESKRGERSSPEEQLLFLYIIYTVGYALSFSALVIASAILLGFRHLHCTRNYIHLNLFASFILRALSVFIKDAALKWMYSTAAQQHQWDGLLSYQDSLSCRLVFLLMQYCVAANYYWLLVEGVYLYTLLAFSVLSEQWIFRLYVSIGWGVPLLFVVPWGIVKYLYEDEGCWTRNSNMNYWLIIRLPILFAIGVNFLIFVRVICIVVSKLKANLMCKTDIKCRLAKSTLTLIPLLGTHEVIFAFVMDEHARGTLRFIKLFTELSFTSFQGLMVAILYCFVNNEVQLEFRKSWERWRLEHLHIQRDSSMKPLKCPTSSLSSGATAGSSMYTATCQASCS

Row | SMILES | Potency [1] | Potency [2] | Potency [3] | Potency [4] | Potency [5] | Potency [6] | Potency [7] | outcome [8] | Potency [9] | Potency [10]
1 | CCC1(c2ccccc2)C(=O)NC(=O)NC1=O | inactive | inactive | inactive | inactive | inactive |  |  |  |  | 
2 | C/C(=C\c1csc(C)n1)[C@@H]1C[C@@H]2O[C@]2(C)CCC[C@H](C)[C@H](O)[C@@H](C)C(=O)C(C)(C)[C@@H](O)CC(=O)O1 | inactive | inactive |  | 0.0573 µM (active) |  |  |  |  |  | 
3 | CNC(=O)Oc1ccccc1C(=O)Nc1ccccc1 | inactive | 14.4 µM (active) | inactive | inactive | inactive |  |  |  |  | 
4 | CN1[C@@H]2CC[C@H]1CC(OC1c3ccccc3CCc3ccccc31)C2 (stereo partly specified) | 8.91 µM (active) | inactive |  | inactive | inactive |  |  |  |  | 
5 | CC(=O)O[C@H]1CC[C@H]2[C@@H]3CCC4=CC(=O)CCC4=C3C=C[C@]12C | inactive | inactive | inactive | 8.09 µM (active) | inactive |  |  |  |  | 
6 | O=C(NC(=O)c1c(F)cccc1F)Nc1ccc(Cl)c(Oc2ncc(C(F)(F)F)cc2Cl)c1 | inactive | inactive | inactive | inactive | inactive |  |  |  |  | 
7 | CC(=O)OC1CN2CCC1CC2 (stereo unspecified) | inactive | inactive | inactive |  | inactive |  |  |  |  | 
8 | CC(C)(O)C1C2OC(=O)C1C1(O)CC3OC34C(=O)OC2C14C (stereo unspecified) | inactive | inactive | inactive | inactive | inactive |  |  |  |  | 
9 | CCCC(C)C1(CC)C(=O)NC(=O)NC1=O (stereo unspecified) | inactive |  | inactive | inactive |  |  |  |  |  | 
10 | Oc1cccc[c]1[Hg][Cl] | 20 µM (active) | 10.2 µM (active) | 1.28 µM (active) | 0.642 µM (active) | 4.46 µM (active) |  |  |  |  | 
11 | OC(c1ccccc1)(c1ccccc1)C1CN2CCC1CC2 (stereo unspecified) | 3.55 µM (active) | inactive | inactive |  | inactive |  |  |  |  | 
12 | CCC1(C)CC(=O)NC(=O)C1 | inactive | inactive | inactive | inactive | inactive |  |  |  |  | 
13 | O=C1CN=C(c2ccccc2)c2cc(Cl)ccc2N1CC1CC1 | inactive | inactive | inactive |  | inactive |  |  |  |  | 
14 | CCC1(CC)C(=O)NC(=O)N(C)C1=O | inactive | inactive | inactive | inactive | inactive |  |  |  |  | 
15 | COC1=CC=C2[C@H]3Cc4ccc(OC)c5c4[C@@]2(CCN3C)[C@H]1O5 | inactive | inactive | inactive | inactive | inactive |  |  |  |  | 
16 | c1csc(C2(N3CCCCC3)CCCCC2)c1 | inactive | inactive | inactive | inactive | inactive |  |  |  |  | 
17 | O=C1CN(O)C(c2ccccc2)=c2cc(Cl)ccc2=N1 | inactive | inactive | inactive | inactive | inactive |  |  |  |  | 
18 | CC[N+](C)(CC)CCOC(=O)C(O)(c1ccccc1)c1ccccc1 | inactive | inactive | inactive |  | inactive |  |  |  |  | 

Row | SMILES | Potency [1] | Potency [2] | Potency [3] | Potency [4] | Potency [5] | Potency [6] | Potency [7] | outcome [8] | Potency [9] | Potency [10]
19 | CNC(C)C(O)c1ccc(O)cc1 (stereo unspecified) | inactive |  | inactive | 2.28 µM (active) | inactive |  |  |  |  | 
20 | CC(=O)NBr | inactive |  |  |  |  | inactive | inactive | inactive | inactive | inactive
21 | C/C(O)=C(\C#N)C(=O)Nc1cc(Br)ccc1Br | inactive |  |  |  |  | inactive | inactive | inactive | inactive | inactive
22 | CO[C@H]1CC=C2CCN3CCC4=C(CC(=O)OC4)[C@]23C1 | inactive |  |  |  |  | inactive | inactive | inactive | inactive | inactive
23 | CCCn1c(C)c(C(=O)c2ccc3ccccc3c2)c2ccccc21 | 6.31 µM (active) |  |  |  |  | inactive | inactive | inactive | inactive | inactive
24 | C[N+](C)(C)CC#CCOC(=O)Nc1cccc(Cl)c1 | inactive |  |  |  |  | inactive | inactive | inactive | inactive | inactive
25 | NCCc1c[nH]c2ccc(C(N)=O)cc12 | inactive |  |  |  |  | inactive | inactive | inactive | inactive | inactive
26 | C=CCN1CC[C@]23c4c5ccc(O)c4O[C@H]2/C(=N/NC(=O)c2ccccc2)CC[C@@]3(O)[C@H]1C5 | 3.16 µM (active) |  |  |  |  | 14.1 µM (active) | inactive | inactive | inactive | inactive
27 | N[C@@H](CCl)C(=O)O | inactive |  |  |  |  | inactive | inactive | inactive | inactive | inactive
28 | NCCCP(=O)(O)O | inactive |  |  |  |  | inactive | inactive | inactive | inactive | inactive
29 | N[C@@H](Cn1oc(=O)[nH]c1=O)C(=O)O | inactive |  |  |  |  | inactive | inactive | inactive | inactive | inactive
30 | C[N+](C)(C)CC#CCN1CCCC1=O | inactive |  |  |  |  | inactive | inactive | inactive | inactive | inactive
31 | CC1(C(=O)O)C2CCC(O2)C1(C)C(=O)O (stereo unspecified) | inactive |  |  |  |  | inactive | inactive | inactive | inactive | inactive
32 | COc1ccc2c(c1)C13CCCCC1C(C2)N(C)CC3 (stereo unspecified) | inactive |  |  |  |  | inactive | inactive | inactive | inactive | inactive
33 | NC(=O)c1ccc(OCC(O)CN2CC=C(c3ccc(F)cc3)CC2)cc1 (stereo unspecified) | 7.94 µM (active) |  |  |  |  | inactive | inactive | inactive | inactive | inactive
34 | COc1ccc2c(c1)/C(=C/c1cnc[nH]1)C(=O)N2 | inactive |  |  |  |  | inactive | inactive | inactive | inactive | inactive
35 | CC(C)(C)c1o[nH]c(=O)c1CC(N)C(=O)O (stereo unspecified) | inactive |  |  |  |  | inactive | inactive | inactive | inactive | inactive
